Reference: PubChem BioAssay AID1159580 (chemical genetic matrix, 2015)
Hit rate of the full screen: of about 5,500 compounds, about 2,000 (36%) were called active. Inconclusive results (about 18%) are left out. No stated cut-off is given here; in the data, active means normalized growth mostly below about 0.91 (no sharp cut-off); inconclusive means no clear call, values can overlap the other calls; inactive means mostly above about 0.92. The list shows a part of the results.

Test: chemical genetic growth profiling, strain panel (AID 1159580);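 further: tested at 20 µM; growth read once vehicle control cultures reached saturation at 30 °C; 1 = growth at the plate median or of vehicle wells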
Settings: growth OD
[1] = S. cerevisiae deletion strains, locus YJR075W, strain HOC1, stronger effect = lower value
[2] = S. cerevisiae deletion strains, locus YMR307W, strain GAS1, stronger effect = lower value
[3] = S. cerevisiae deletion strains, locus YNL128W, strain TEP1, stronger effect = lower value
[4] = S. cerevisiae deletion strains, locus YNL322C, strain KRE1, stronger effect = lower value
[5] = S. cerevisiae deletion strains, locus YPL055C, strain LGE1, stronger effect = lower value
[6] = S. cerevisiae deletion strains, locus YPL241C, strain CIN2, stronger effect = lower value
[7] = S. cerevisiae deletion strains, locus YDL101C, strain DUN1, stronger effect = lower value
[8] = S. cerevisiae deletion strains, locus YHR030C, strain SLT2, stronger effect = lower value

Measured: normalized growth

CCCn1c(=O)c2[nH]c(-c3ccc(OCC(=O)NCCN)cc3)nc2n(CCC)c1=O
inactive: S. cerevisiae deletion strains, locus YAL040C, strain CLN3, stronger effect = lower value 1.05 | S. cerevisiae deletion strains, locus YCL061C, strain MRC1 (second series), stronger effect = lower value 0.984 | S. cerevisiae deletion strains, locus YDR363W, strain ESC2, stronger effect = lower value 0.983 | S. cerevisiae deletion strains, locus YER002W, strain NOP16, stronger effect = lower value 0.986 | [1] 0.99 | [2] 1.01 | [3] 0.973 | S. cerevisiae deletion strains, locus YNL175C, strain NOP13, stronger effect = lower value 0.98 | S. cerevisiae deletion strains, locus YNL197C, strain WHI3, stronger effect = lower value 0.977 | S. cerevisiae deletion strains, locus YNL224C, strain SQS1, stronger effect = lower value 0.999 | [4] 0.95 | S. cerevisiae deletion strains, locus YOR083W, strain WHI5 (second series), stronger effect = lower value 0.984 | [5] 0.973 | [6] 0.985

CSc1cccc(N2C(=O)CC(c3c(Cl)cccc3Cl)CC2=O)c1
active: S. cerevisiae deletion strains, locus YJR066W, strain TOR1 (second series), stronger effect = lower value 0.566
inactive: S. cerevisiae deletion strains, locus YAR019C, strain CDC15, stronger effect = lower value 0.99 | S. cerevisiae deletion strains, locus YBL105C, strain PKC1, stronger effect = lower value 0.98 | S. cerevisiae deletion strains, locus YBR135W, strain CKS1, stronger effect = lower value 0.987 | S. cerevisiae deletion strains, locus YBR136W, strain MEC1, stronger effect = lower value 0.989 | S. cerevisiae deletion strains, locus YBR160W, strain CDC28, stronger effect = lower value 0.989 | S. cerevisiae deletion strains, locus YDL017W, strain CDC7, stronger effect = lower value 0.99 | S. cerevisiae deletion strains, locus YDL028C, strain MPS1, stronger effect = lower value 0.997 | [7] 0.987 | S. cerevisiae deletion strains, locus YDL108W, strain KIN28, stronger effect = lower value 0.988 | S. cerevisiae deletion strains, locus YDL132W, strain cdc53, stronger effect = lower value 0.982 | S. cerevisiae deletion strains, locus YDL214C, strain PRR2, stronger effect = lower value 0.997 | S. cerevisiae deletion strains, locus YDR052C, strain DBF4, stronger effect = lower value 0.988 | S. cerevisiae deletion strains, locus YDR054C, strain cdc34, stronger effect = lower value 0.983 | S. cerevisiae deletion strains, locus YDR226W, strain ADK1, stronger effect = lower value 0.983 | S. cerevisiae deletion strains, locus YDR477W, strain SNF1, stronger effect = lower value 0.992 | S. cerevisiae deletion strains, locus YER123W, strain YCK3, stronger effect = lower value 0.975 | S. cerevisiae deletion strains, locus YER133W, strain GLC7, stronger effect = lower value 0.993 | S. cerevisiae deletion strains, locus YFL009W, strain cdc4, stronger effect = lower value 0.966 | S. cerevisiae deletion strains, locus YFL029C, strain CAK1, stronger effect = lower value 0.986 | S. cerevisiae deletion strains, locus YFR003C, strain YPI1, stronger effect = lower value 0.983 | S. cerevisiae deletion strains, locus YFR019W, strain FAB1, stronger effect = lower value 0.971 | S. cerevisiae deletion strains, locus YFR028C, strain CDC14, stronger effect = lower value 0.986 | S. cerevisiae deletion strains, locus YGR040W, strain KSS1, stronger effect = lower value 0.987 | S. cerevisiae deletion strains, locus YGR052W, strain FMP48, stronger effect = lower value 1.02 | S. cerevisiae deletion strains, locus YGR092W, strain DBF2, stronger effect = lower value 0.985 | [8] 0.894 | S. cerevisiae deletion strains, locus YHR079C, strain IRE1, stronger effect = lower value 0.904 | S. cerevisiae deletion strains, locus YHR082C, strain KSP1, stronger effect = lower value 0.948 | S. cerevisiae deletion strains, locus YHR205W, strain SCH9, stronger effect = lower value 0.916 | S. cerevisiae deletion strains, locus YIL147C, strain SLN1, stronger effect = lower value 0.996 | S. cerevisiae deletion strains, locus YJL095W, strain BCK1, stronger effect = lower value 0.956 | S. cerevisiae deletion strains, locus YJL128C, strain PBS2, stronger effect = lower value 0.955 | S. cerevisiae deletion strains, locus YJL157C, strain FAR1, stronger effect = lower value 0.985 | S. cerevisiae deletion strains, locus YJR016C, strain ILV3, stronger effect = lower value 0.987 | S. cerevisiae deletion strains, locus YJR066W, strain TOR1, stronger effect = lower value 0.908 | S. cerevisiae deletion strains, locus YKL048C, strain ELM1, stronger effect = lower value 0.995 | S. cerevisiae deletion strains, locus YKL067W, strain YNK1, stronger effect = lower value 0.992 | S. cerevisiae deletion strains, locus YKL101W, strain HSL1, stronger effect = lower value 0.993 | S. cerevisiae deletion strains, locus YKL193C, strain SDS22, stronger effect = lower value 0.985 | S. cerevisiae deletion strains, locus YKL203C, strain TOR2, stronger effect = lower value 1.04 | S. cerevisiae deletion strains, locus YLR113W, strain HOG1, stronger effect = lower value 0.889 | S. cerevisiae deletion strains, locus YLR133W, strain CKI1, stronger effect = lower value 1 | S. cerevisiae deletion strains, locus YLR403W, strain SFP1, stronger effect = lower value 0.946 | S. cerevisiae deletion strains, locus YML070W, strain DAK1, stronger effect = lower value 0.995 | S. cerevisiae deletion strains, locus YMR001C, strain CDC5, stronger effect = lower value 0.992 | S. cerevisiae deletion strains, locus YMR205C, strain PFK2 (second series), stronger effect = lower value 0.997 | S. cerevisiae deletion strains, locus YMR277W, strain FCP1, stronger effect = lower value 0.983 | S. cerevisiae deletion strains, locus YNL006W, strain LST8, stronger effect = lower value 0.996 | S. cerevisiae deletion strains, locus YNL020C, strain ARK1, stronger effect = lower value 0.993 | S. cerevisiae deletion strains, locus YNL161W, strain CBK1, stronger effect = lower value 0.981 | S. cerevisiae deletion strains, locus YNL183C, strain NPR1, stronger effect = lower value 0.947 | S. cerevisiae deletion strains, locus YNL207W, strain RIO2, stronger effect = lower value 0.993 | S. cerevisiae deletion strains, locus YNL222W, strain SSU72, stronger effect = lower value 0.981 | S. cerevisiae deletion strains, locus YNL307C, strain MCK1 (second series), stronger effect = lower value 0.988 | S. cerevisiae deletion strains, locus YOL078W, strain AVO1, stronger effect = lower value 0.993 | S. cerevisiae deletion strains, locus YOL136C, strain PFK27, stronger effect = lower value 0.976 | S. cerevisiae deletion strains, locus YOR061W, strain CKA2, stronger effect = lower value 0.994 | S. cerevisiae deletion strains, locus YOR119C, strain RIO1, stronger effect = lower value 1 | S. cerevisiae deletion strains, locus YOR231W, strain MKK1, stronger effect = lower value 0.918 | S. cerevisiae deletion strains, locus YOR329C, strain SCD5, stronger effect = lower value 0.985 | S. cerevisiae deletion strains, locus YPL031C, strain PHO85, stronger effect = lower value 0.989 | S. cerevisiae deletion strains, locus YPL153C, strain RAD53, stronger effect = lower value 0.97 | S. cerevisiae deletion strains, locus YPL204W, strain HRR25, stronger effect = lower value 0.981 | S. cerevisiae deletion strains, locus YPL209C, strain IPL1, stronger effect = lower value 0.989 | S. cerevisiae deletion strains, locus YPL256C, strain CLN2, stronger effect = lower value 0.924 | S. cerevisiae deletion strains, locus YPR025C, strain CCL1, stronger effect = lower value 0.986 | S. cerevisiae deletion strains, locus YPR106W, strain ISR1, stronger effect = lower value 0.979 | S. cerevisiae deletion strains, locus YPR111W, strain DBF20, stronger effect = lower value 0.977 | S. cerevisiae deletion strains, strain NNK1, stronger effect = lower value 0.983 | S. cerevisiae deletion strains, strain TSCII, stronger effect = lower value 0.982

O=C(CC(Nc1ccccc1)c1ccccc1)C1CC1 (stereo not given)
inactive: S. cerevisiae deletion strains, locus YAL013W, strain DEP1, stronger effect = lower value 1 | S. cerevisiae deletion strains, locus YBR229C, strain ROT2, stronger effect = lower value 0.99 | S. cerevisiae deletion strains, locus YCL061C, strain MRC1, stronger effect = lower value 0.974 | [7] 0.988 | S. cerevisiae deletion strains, locus YDL134C, strain PPH21, stronger effect = lower value 0.982 | S. cerevisiae deletion strains, locus YDR150W, strain NUM1, stronger effect = lower value 0.982 | S. cerevisiae deletion strains, locus YEL061C, strain CIN8, stronger effect = lower value 0.992 | S. cerevisiae deletion strains, locus YGR078C, strain PAC10, stronger effect = lower value 1.03 | [8] 0.968 | S. cerevisiae deletion strains, locus YHR087W, strain rtc3, stronger effect = lower value 1.04 | S. cerevisiae deletion strains, locus YJL187C, strain SWE1, stronger effect = lower value 1 | S. cerevisiae deletion strains, locus YJR043C, strain POL32, stronger effect = lower value 0.996 | [1] 0.969 | S. cerevisiae deletion strains, locus YLR039C, strain RIC1, stronger effect = lower value 0.869 | S. cerevisiae deletion strains, locus YLR058C, strain SHM2 (second series), stronger effect = lower value 0.998 | S. cerevisiae deletion strains, locus YLR085C, strain ARP6, stronger effect = lower value 0.992 | S. cerevisiae deletion strains, locus YLR262C, strain YPT6, stronger effect = lower value 0.938 | S. cerevisiae deletion strains, locus YML094W, strain GIM5, stronger effect = lower value 1.01 | S. cerevisiae deletion strains, locus YMR219W, strain ESC1, stronger effect = lower value 0.994 | S. cerevisiae deletion strains, locus YMR263W, strain SAP30, stronger effect = lower value 1.01 | [2] 1.19 | [3] 0.989 | S. cerevisiae deletion strains, locus YNL153C, strain GIM3, stronger effect = lower value 1.01 | S. cerevisiae deletion strains, locus YNL298W, strain CLA4 (second series), stronger effect = lower value 0.985 | [4] 0.982 | S. cerevisiae deletion strains, locus YNR030W, strain Alg12, stronger effect = lower value 1 | [5] 1.02 | [6] 0.981 | S. cerevisiae deletion strains, locus YPR135W, strain CTF4, stronger effect = lower value 0.915 | S. cerevisiae strains, strain wild type, stronger effect = lower value 0.979
